ChEMBL document CHEMBL3433997, “St. Jude Leishmania screening dataset” (2016)

Tests used:
Assay type in all cases: functional
[1] = biological target: Solute carrier family 2, facilitated glucose transporter member 1 (Homo sapiens) (UniProt P11166); test: ST_JUDE_LEISH: Cytotoxicity at 2uM final concentration against transgenic Leishmania Mexicana promastigotes LmGLUT1 that are glucose transport deficient and complemented with the human glucose transporter GLUT1. Activity is measured by DNA content using SYBR green in vitro
[2] = biological target: Hexose transporter 1 (Plasmodium falciparum) (UniProt O97467); test: ST_JUDE_LEISH: Cytotoxicity at 2uM final concentration against transgenic Leishmania Mexicana promastigotes LmPfHT that are glucose transport deficient and complemented with the Plasmodium falciparum hexose transporter. Activity is measured by DNA content using SYBR green in vitro
[3] = biological target: Glucose transporter (Leishmania mexicana) (UniProt O61059); test: ST_JUDE_LEISH: Cytotoxicity at 2uM final concentration against transgenic Leishmania Mexicana promastigotes LmGT2 that are glucose transport deficient and complemented with the L. Mexicana glucose transporter 2. Activity is measured by DNA content using SYBR green in vitro

Chain of Solute carrier family 2, facilitated glucose transporter member 1 (Homo sapiens) (P11166 whole entry): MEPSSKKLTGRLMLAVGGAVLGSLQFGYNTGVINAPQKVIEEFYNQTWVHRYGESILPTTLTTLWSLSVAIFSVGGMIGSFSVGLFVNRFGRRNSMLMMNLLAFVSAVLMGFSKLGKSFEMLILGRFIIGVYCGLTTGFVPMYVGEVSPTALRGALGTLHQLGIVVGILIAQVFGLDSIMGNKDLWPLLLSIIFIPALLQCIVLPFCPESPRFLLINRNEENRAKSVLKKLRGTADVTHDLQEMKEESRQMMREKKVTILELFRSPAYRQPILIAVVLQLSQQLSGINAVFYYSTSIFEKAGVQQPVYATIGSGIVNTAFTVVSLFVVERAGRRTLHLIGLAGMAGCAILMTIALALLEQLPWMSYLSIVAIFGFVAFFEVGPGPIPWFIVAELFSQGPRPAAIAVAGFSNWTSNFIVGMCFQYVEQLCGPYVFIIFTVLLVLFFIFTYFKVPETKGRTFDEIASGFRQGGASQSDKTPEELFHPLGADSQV

Compound | inhibition [1] | inhibition [2] | inhibition [3]
OC(c1nnc(S)n1-c1ccccc1)C(O)c1nnc(S)n1-c1ccccc1 (configuration not stated) | 10.1% | 8.57% | 10%
CN(C)c1c(CNCCCCCCNCc2ccc3ccccc3c2N(C)C)ccc2ccccc12 | 8.79% | 8.66% | 7.38%
O=C(/C=C/c1ccc(Cl)c(Cl)c1)NCCCCCN1CCC(c2c[nH]c3ccccc23)CC1 | 1.33% | 4.32% | 3.63%
COc1cc(N)c(Cl)cc1C(=O)NC1CCC(NCC2CCCCC2)CC1 (configuration not stated) | 2% | 1.99% | 1.15%
CC(C)NCc1ccc(-c2ccc(NC(=O)c3cccc(C#N)c3)cc2)cc1 | 1.38% | 1.38% | -1%
Nc1nccc2ccc(Oc3ccncc3)cc12 | 2.47% | 3.29% | 4.2%
O=C(NCC1CC1)C1CCN(C(c2ccccc2)c2nc3ccccc3s2)CC1 (configuration not stated) | -0.89% | -1.39% | -4.85%
Cc1nc2ccc(Nc3nccc(-c4c(-c5cccc(NC(=O)c6c(F)cccc6F)c5)nn5ccccc45)n3)cc2nc1C | 2.58% | 4.37% | -1.39%
O=C(NCCCCN1CCN(c2cccc(Cl)c2Cl)CC1)c1ccc2c(c1)CCN(C1CCC1)CC2 | 1.09% | -1.47% | -0.46%
CS(=O)(=O)N(c1ccc(F)cc1)c1cc(C(=O)N[C@@H](Cc2ccccc2)[C@H](O)CNCc2cccc(C(F)(F)F)c2)cc(N2CCCC2=O)c1 | 1.67% | -0.54% | -1.53%
COC(=O)c1c(C#N)c(OC)cc(O)c1CSC[C@H](Nc1nc(-c2ccc([N+](=O)[O-])cc2)cs1)C(=O)NCCN1CCCCC1 | -1.73% | 0.29% | -0.42%
CC(=O)Nc1nc(C(=O)Nc2cccc(-c3cccc(-c4nc5cc(F)ccc5[nH]4)c3)c2)cs1 | 2.3% | 3.28% | 2.66%
Cc1c(F)cc(C(=O)NC2CC2)cc1-c1ccc2c(cnn2S(=O)(=O)c2cccs2)c1 | 2.62% | 5.11% | 0.02%
Nc1nc(N)c2c(ccc3c2ccn3CCCC(F)(F)F)n1 | 14.2% | 20.3% | 8.28%
